# Experimental data reported in the supplement of paper PMC9023506.
# Counter-ions that a name gives are not always drawn.
# System: Danio rerio larvae (5 dpf)
# Experiment: activity during period 15 (no stimuli), difference vs DMSO (percentage points (treated minus DMSO)); higher = more of the behaviour than the DMSO vehicle control
# Settings: 10 µM; exposure time: 3 h pre-incubation + 3 h imaging
# Protocol: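 5-dpf wild-type zebrafish larvae were imaged in 96-well plates. They were treated with 190 Tocris FDA-approved drugs at 10 µM (1 µl/ml DMSO) for 3 h before and 3 h during imaging at 28.5 °C, 48 larvae per drug. Automated image analysis gave % time moving and optomotor responses. Values are drug group mean minus DMSO vehicle mean (n=844), in percentage points, for 10 behaviours.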
row,Compound,activity during period 15
1,CC(C)Nc1cccnc1N1CCN(C(=O)c2cc3cc(NS(C)(=O)=O)ccc3[nH]2)CC1 [Delavirdine mesylate],-4.9
2,CN[C@H]1CC[C@@H](c2ccc(Cl)c(Cl)c2)c2ccccc21 [Sertraline hydrochloride],-26
3,COc1cc2nc(N3CCN(C(=O)C4COc5ccccc5O4)CC3)nc(N)c2cc1OC (stereo not given) [Doxazosin mesylate],-7.81
4,Nc1nc(F)nc2c1ncn2[C@@H]1O[C@H](CO)[C@@H](O)[C@@H]1O [Fludarabine],-6.57
5,Cc1ccc(NC(=O)c2ccc(CN3CCN(C)CC3)cc2)cc1Nc1nccc(-c2cccnc2)n1 [Imatinib mesylate],-11.6
6,CN1CC(=O)N2[C@H](c3ccc4c(c3)OCO4)c3[nH]c4ccccc4c3C[C@@H]2C1=O [Tadalafil],-1.47
7,COc1cc([C@@H]2c3cc4c(cc3[C@@H](O[C@@H]3O[C@@H]5CO[C@@H](C)O[C@H]5[C@H](O)[C@H]3O)[C@H]3COC(=O)[C@H]23)OCO4)cc(OC)c1O [Etoposide],-4.13
8,CC(C)c1nc(N(C)S(C)(=O)=O)nc(-c2ccc(F)cc2)c1/C=C/[C@@H](O)C[C@@H](O)CC(=O)O [Rosuvastatin calcium],15.5
9,N#Cc1ccc2[nH]cc(CCCCN3CCN(c4ccc5oc(C(N)=O)cc5c4)CC3)c2c1 [Vilazodone hydrochloride],-28.4
10,CCCCc1nc(Cl)c(CO)n1Cc1ccc(-c2ccccc2-c2nnn[nH]2)cc1 [Losartan potassium],3.67
11,CN/C(=N\CCSCc1nc[nH]c1C)NC#N [Cimetidine],-5.2
12,CC[C@H](C)C(=O)O[C@H]1C[C@@H](C)C=C2C=C[C@H](C)[C@H](CC[C@@H]3C[C@@H](O)CC(=O)O3)[C@H]21 [Lovastatin],-4.33
13,COc1cc2ncnc(Nc3ccc(F)c(Cl)c3)c2cc1OCCCN1CCOCC1 [Iressa],-0.986
14,CC(c1cc2ccccc2s1)N(O)C(N)=O (stereo not given) [Zileuton],3.35
15,Clc1ccc2nsnc2c1NC1=NCCN1 [Tizanidine hydrochloride],-20.8
16,CN1CCN(CCCN2c3ccccc3Sc3ccc(Cl)cc32)CC1 [Prochlorperazine dimaleate],16.6
17,O=c1[nH]c(=O)n([C@H]2C[C@H](O)[C@@H](CO)O2)cc1C(F)(F)F [Trifluorothymidine],-1.33
18,CN1CC2c3ccccc3Oc3ccc(Cl)cc3C2C1 (stereo not given) [Asenapine maleate],40.8
19,Nc1nc2[nH]cc(CCc3ccc(C(=O)N[C@@H](CCC(=O)O)C(=O)O)cc3)c2c(=O)[nH]1 [Pemetrexed],1.39
20,CNC(=O)c1ccccc1Sc1ccc2c(/C=C/c3ccccn3)n[nH]c2c1 [Axitinib],3.22

row,Compound,activity during period 15
1,Cc1c(-c2ccc(O)cc2)n(Cc2ccc(OCCN3CCCCCC3)cc2)c2ccc(O)cc12 [Bazedoxifene acetate],-15.7
2,C/C(O)=C(\C#N)C(=O)Nc1ccc(C(F)(F)F)cc1 [Teriflunomide],10.3
3,Clc1ccccc1C(c1ccccc1)(c1ccccc1)n1ccnc1 [Clotrimazole],-30.5
4,NC(=O)N1c2ccccc2C=Cc2ccccc21 [Carbamazepine],-0.716
5,Cc1nnc(C(C)C)n1C1C[C@H]2CC[C@@H](C1)N2CC[C@H](NC(=O)C1CCC(F)(F)CC1)c1ccccc1 (stereo in doubt) [Maraviroc],-3.11
6,CC(C)C(=O)Nc1ccc([N+](=O)[O-])c(C(F)(F)F)c1 [Flutamide],-0.963
7,COC(=O)C1=C(C)NC(C)=C(C(=O)OC(C)C)C1c1cccc2nonc12 (stereo not given) [Isradipine],-12.3
8,C=C1[C@H](CO)[C@@H](O)C[C@@H]1n1cnc2c(=O)[nH]c(N)nc21 [Entecavir],-0.773
9,Nc1ccn([C@@H]2O[C@H](CO)[C@@H](O)C2(F)F)c(=O)n1 [Gemcitabine hydrochloride],-1.53
10,Cc1cn([C@H]2C=C[C@@H](CO)O2)c(=O)[nH]c1=O [Stavudine],-0.445
11,CCOC(=O)C1=C(C)NC(C)=C(C(=O)OC)C1c1cccc(Cl)c1Cl (stereo not given) [Felodipine],-11.6
12,C#CCN[C@@H]1CCc2ccccc21 [Rasagiline mesylate],-1.03
13,Cc1cccc(CN2CCN(C(c3ccccc3)c3ccc(Cl)cc3)CC2)c1 (stereo not given) [Meclizine dihydrochloride],8.13
14,COc1cc2nccc(Oc3ccc(NC(=O)C4(C(=O)Nc5ccc(F)cc5)CC4)cc3)c2cc1OC,16.2
15,N[C@@H]1[C@H]2CN(c3nc4c(cc3F)c(=O)c(C(=O)O)cn4-c3ccc(F)cc3F)C[C@@H]12 [Trovafloxacin mesylate],2.91
16,CC1(C)O[C@@H]2[C@@H](CO[C@@]3(COS(N)(=O)=O)OC(C)(C)O[C@@H]23)O1 [Topiramate],3.85
17,CCc1ccc(CCOc2ccc(CC3SC(=O)NC3=O)cc2)nc1 (stereo not given) [Pioglitazone hydrochloride],-0.879
18,OCc1cc(C(O)CNCCCCCCOCCCCc2ccccc2)ccc1O (stereo not given) [Salmeterol xinafoate],23.9
19,Cc1cccc(C)c1OCC(C)N (stereo not given) [Mexiletine hydrochloride],6.49
20,COc1ccc(Cl)cc1C(=O)NCCc1ccc(S(=O)(=O)NC(=O)NC2CCCCC2)cc1 [Glibenclamide],-4.16
